PubChem BioAssay
Activity calls are given as the source filed them. How the calls were made is not given here.

molecular target: Lethal factor (Bacillus anthracis) (UniProt P15917); test: Bacillus anthracis lethal factor inhibition, microsphere flow cytometry protease assay, validation at 10 µM (AID 588461); conditions: multiplex microsphere protease cleavage assay, hits give high values
Sequence (P15917 whole entry, looked up): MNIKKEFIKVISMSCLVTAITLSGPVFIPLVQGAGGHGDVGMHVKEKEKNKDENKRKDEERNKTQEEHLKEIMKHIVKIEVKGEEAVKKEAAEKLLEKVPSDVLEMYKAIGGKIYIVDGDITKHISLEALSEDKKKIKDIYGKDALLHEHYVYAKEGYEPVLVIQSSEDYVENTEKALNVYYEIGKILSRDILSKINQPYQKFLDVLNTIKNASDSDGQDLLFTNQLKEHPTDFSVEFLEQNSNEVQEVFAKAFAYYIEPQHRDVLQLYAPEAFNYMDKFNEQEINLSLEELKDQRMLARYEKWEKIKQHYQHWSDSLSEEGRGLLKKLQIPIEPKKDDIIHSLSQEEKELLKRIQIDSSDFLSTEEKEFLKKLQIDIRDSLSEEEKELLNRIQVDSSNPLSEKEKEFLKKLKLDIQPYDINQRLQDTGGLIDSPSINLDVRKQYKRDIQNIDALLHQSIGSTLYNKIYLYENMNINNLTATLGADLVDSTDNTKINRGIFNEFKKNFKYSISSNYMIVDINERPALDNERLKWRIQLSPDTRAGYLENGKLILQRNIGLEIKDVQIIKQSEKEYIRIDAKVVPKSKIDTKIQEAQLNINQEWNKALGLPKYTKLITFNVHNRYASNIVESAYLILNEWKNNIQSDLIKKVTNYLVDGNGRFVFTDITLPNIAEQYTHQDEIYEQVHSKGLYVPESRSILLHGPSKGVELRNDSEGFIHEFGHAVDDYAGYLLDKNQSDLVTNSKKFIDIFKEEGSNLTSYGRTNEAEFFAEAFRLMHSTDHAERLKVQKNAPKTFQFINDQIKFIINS

Structure (SMILES) | inhibition
CC(=O)SC1CC2=CC(=O)CCC2(C)C2CCC3(C)C(CCC34CCC(=O)O4)C12 (configuration not stated) | -5.9% (inactive)
O=C(NC(Nc1ccccn1)C(Cl)(Cl)Cl)c1ccccc1 (configuration not stated) | 0.6% (inactive)
CCCCOc1ccc(OCCCN2CCOCC2)cc1 | -4.8% (inactive)
CSc1cccc(NC(=O)/C=C/c2ccccc2)c1 | -8.2% (inactive)
O=C(NC1CC1)C1CCN(C2CCN(C(=O)Cc3ccc(F)cc3)CC2)CC1 | 4.9% (inactive)
CC1(C)Cc2nc3oc4c(NCc5ccccc5)ncnc4c3cc2CO1 | 2.2% (inactive)
COc1cccc(CC(=O)NCC2COc3ccccc3O2)c1OC (configuration not stated) | 0.6% (inactive)
Cc1cccc2c(C(=O)O)cc(-c3cccnc3)nc12 | -6.1% (inactive)
CC[C@H](CO)NCCN[C@H](CC)CO | -10% (inactive)
COc1ccccc1C1(CC(=O)N2CCCCC2)CCOC(C(C)C)C1 (configuration not stated) | -3.3% (inactive)
CC(=O)Oc1ccc(C2OC(=O)c3ccccc3N2C(C)=O)cc1 (configuration not stated) | 3.3% (inactive)
CC1(C)OC2OC(C(=O)N/N=C/c3ccccc3F)C3OC(C)(C)OC3C2O1 (configuration not stated) | -1.9% (inactive)
CC12CCC(C(=O)NCc3ccccn3)(OC1=O)C2(C)C (configuration not stated) | 3% (inactive)
O=C(O)[C@H](Cc1ccccc1)NC(=O)N1CCC(Cc2ccccc2)CC1 | -2.3% (inactive)
Cc1cccc(-n2c(Cc3ccccc3)n[nH]c2=S)c1 | -2.9% (inactive)
COc1cc(/C=C/C(=O)N2CCCC2)cc(OC)c1OC | 4.4% (inactive)
COc1ccc(/C=C/C(=O)NC(=S)NN2CCCCC2c2cccnc2)cc1 (configuration not stated) | -3.5% (inactive)
